Reference: PubChem BioAssay (EPA / NIEHS)
Inconclusive results are not listed. Activity calls are given as the source filed them. Rule for the calls: active = hit-call score of the fitted dose curve at least 0.9, where 1 is the maximum; inconclusive = response in the unintended direction; inactive = score below 0.9.

How the values were obtained:
[1] = ATG_XTT_Cytotoxicity: Cytotoxicity Assessment in the Attagene TRANS-FACTORIAL HepG2 Assay (AID 2283584);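 for AC50: XTT signal for cell number as viability in transfected HepG2 cells; cells exposed to compound for 24 h before reading; active means loss of viability signal versus DMSO baseline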
Summary of the method: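 HepG2 cells transiently transfected with GAL4-UAS multiple reporter units, dosed 24 h; cytotoxicity read by XTT as loss of signal versus DMSO baseline.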

[2] = ACEA_AR_agonist_AUC_viability: ACEA Biosciences xCELLigence Real-Time Cell Analysis on Androgen Receptor Agonism for Viability (AID 2283775);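 for AC50: viability read 80 hours after compound addition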
Summary of the method: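 Viability endpoint from xCELLigence impedance in 22Rv1 prostate cells at 80 h. Eight-point series, 100 uM maximum final.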

[3] = molecular target: Cellular tumor antigen p53 (Homo sapiens) (UniProt P04637); test: TOX21_p53_BLA_p2_ratio: Tox21 HCT-116 p53 Agonism Beta-lactamase Assay, Ratio, Phase 2 (AID 2283592)
Cellular tumor antigen p53 (Homo sapiens), sequence (P04637 whole entry, looked up): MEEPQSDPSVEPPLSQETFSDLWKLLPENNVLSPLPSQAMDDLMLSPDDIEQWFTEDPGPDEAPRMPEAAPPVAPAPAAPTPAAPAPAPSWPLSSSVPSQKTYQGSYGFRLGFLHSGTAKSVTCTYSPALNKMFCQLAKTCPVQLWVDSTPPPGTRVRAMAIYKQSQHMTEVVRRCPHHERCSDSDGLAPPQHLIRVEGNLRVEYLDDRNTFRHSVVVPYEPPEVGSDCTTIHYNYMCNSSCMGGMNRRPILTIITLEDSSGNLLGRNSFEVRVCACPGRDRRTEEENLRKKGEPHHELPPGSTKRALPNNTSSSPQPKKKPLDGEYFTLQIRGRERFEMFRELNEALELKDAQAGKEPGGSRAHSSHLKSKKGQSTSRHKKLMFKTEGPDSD
Summary of the method: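 First, HCT116 reporter cells settle for 5 h at 37C. Next, DMSO compound solutions are pinned in (217-fold dilution) and left 16 h. Finally, CCF4-AM substrate is loaded 2 h at room temperature and the 460/530 nm ratio read.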

[4] = molecular target: Cellular tumor antigen p53 (Homo sapiens) (UniProt P04637); test: TOX21_p53_BLA_p5_ratio: Tox21 HCT-116 p53 Agonism Beta-lactamase Assay, Ratio, Phase 5 (AID 2283599)
Summary of the method: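 Beta-lactamase reporter ratio (blue 460 nm over green 530 nm, 405 nm excitation) after 2 h CCF4-AM loading, in HCT-116 cells exposed 16 h at 37 C to compounds pinned at 217-fold dilution. Increases relative to DMSO baseline scored.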

[5] = molecular target: Cellular tumor antigen p53 (Homo sapiens) (UniProt P04637); test: TOX21_p53_BLA_p4_ratio: Tox21 HCT-116 p53 Agonism Beta-lactamase Assay, Ratio, Phase 4 (AID 2283601)
Summary of the method: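 Signal is the blue/green (460nm/530nm) ratio of cleaved versus uncleaved CCF4-AM substrate, read after 2 h substrate loading. Cells were HCT116 carrying the p53-responsive beta-lactamase reporter, dosed 16 h at 37C, 5% CO2; CellTiter-Glo measured in parallel.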

[6] = TOX21_p53_BLA_p4_viability: Viability Assessment in the Tox21 HCT-116 p53 Agonism Beta-lactamase Assay, Phase 4 (AID 2283597);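 note: hits lower the luminescence signal meaning cytotoxicity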
Summary of the method: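 4000 HCT116 cells per well; 5 h attachment; compounds from DMSO, 217-fold dilution; 16 h at 37C. Then CCF4-AM, 2 h RT, followed by CellTiter-Glo, 30 min RT, luminescence. Decrease = cytotoxicity.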

[7] = TOX21_p53_BLA_p5_viability: Viability Assessment in the Tox21 HCT-116 p53 Agonism Beta-lactamase Assay, Phase 5 (AID 2283600)
Summary of the method: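 Decreased CellTiter-Glo luminescence denotes lost viability. Exposure: 16 h at 37C, 5% CO2, with compounds from DMSO stocks diluted 217-fold in wells of 4000 cells.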

[8] = molecular target: Cellular tumor antigen p53 (Homo sapiens) (UniProt P04637); test: TOX21_p53_BLA_p3_ratio: Tox21 HCT-116 p53 Agonism Beta-lactamase Assay, Ratio, Phase 3 (AID 2283596)
Summary of the method: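 Cells were seeded at 4000/well, rested 5 h at 37C, then dosed with DMSO compound solutions (217-fold dilution) for 16 h. CCF4-AM substrate was loaded for 2 h at room temperature, and the 460/530 nm emission ratio was fitted for gain of signal versus DMSO.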

[9] = TOX21_p53_BLA_p3_viability: Viability Assessment in the Tox21 HCT-116 p53 Agonism Beta-lactamase Assay, Phase 3 (AID 2283593);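 note: cells exposed to compound for 16 h before reading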
Summary of the method: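 Cellular ATP was quantified by CellTiter-Glo luminescence, read after 30 min at room temperature. Beforehand, HCT116 cells (4000/well) received compound 5 h post-seeding, 217-fold diluted from DMSO, then incubated 16 h at 37C.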

Measured: AC50

Oc1ccc(Cl)cc1Cc1cc(Cl)ccc1O
active: [1] 27 µM | [2] 11.5 µM

C=CC(C)(CCC=C(C)C)OC(=O)C(C)C (centres undefined)
inactive: [1] | [3] | [4] | [5]

CCCCCCCOC(=O)CCC
inactive: [1] | [2]

CCc1nccnc1C
inactive: [1] | [3] | [6] | [7]

O=CN1CCCCC1
inactive: [1] | [3] | [8] | [4] | [7]

O=C(O)Cc1c(Cl)ccc(Cl)c1Cl
inactive: [1] | [8] | [6] | [7]

CNC(=S)N(C)C
not listed: [2] | [3] | [7]
inactive: all other assays above

O=C(c1ccccc1)C1CCC1
inactive: [1] | [2]

COc1ccc(-c2coc3cc(O)ccc3c2=O)cc1
inactive: [1] | [8] | [6] | [7]

Cc1ccc(C(C)c2ccc(C)c(C)c2)cc1C
inactive: [1] | [8] | [4] | [5] | [2]

CCN(CC#N)c1cccc(C)c1
inactive: [1] | [6] | [5]

CCCCCCCC/C=C\CCCCCCCC(=O)OCCO
inactive: [1] | [2]

CCC(=O)Oc1ccc(/C(CC)=C(\CC)c2ccc(OC(=O)CC)cc2)cc1
active: [3] 6.81 µM | [8] 16.4 µM | [4] 5.08 µM
inactive: [1] | [7] | [5]

CC(C)CCCCCOC(=O)CCS
inactive: [1] | [3] | [8] | [4]

CCCc1ccc(OC)cc1
inactive: [1] | [2]

CC(=O)OCC(C)OC(C)=O (centres undefined)
inactive: [1] | [3] | [8] | [4] | [5]

NC(=O)OCC(COC(N)=O)c1ccccc1
not listed: [2] | [3] | [6]
inactive: all other assays above

COc1ccc([C@@H]2CC(=O)c3c(O)cc(O[C@@H]4O[C@H](CO[C@@H]5O[C@@H](C)[C@H](O)[C@@H](O)[C@H]5O)[C@@H](O)[C@H](O)[C@H]4O)cc3O2)cc1OC
inactive: [1] | [8] | [6] | [4] | [7]

C[Si](C)O[Si](C)(C)O[Si](C)(C)O[Si](C)C
inactive: [1] | [8] | [7]

COC(=O)c1sccc1S(N)(=O)=O
inactive: [1] | [6] | [5]

CC1=NN(c2cc(S(=O)(=O)O)ccc2Cl)C(=O)C1N=Nc1ccccc1 (centres undefined)
not listed: [7] | [9]
inactive: all other assays above
